# Inconclusive results are not listed. Activity calls are given as the source filed them. How the source made its calls, unless noted: active means hit-call score of the fitted dose curve at least 0.9, where 1 is the maximum; inactive means score below 0.9.
# How the values were obtained:
# [1] = ACEA_ER_80hr: ACEA Biosciences xCELLigence Real-Time Cell Analysis on Estrogen Receptor Agonism for Proliferation (AID 2282667; active means hit-call score of the fitted dose curve at least 0.9, where 1 is the maximum); details: T47D proliferation, impedance (xCELLigence), 80 h
# Outline: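 Cell-growth kinetics were measured by impedance in T47D cells treated continuously with compound (top 100 uM final, 1:4 steps, 8 points). Activity at 80 h was scored as signal gain over the DMSO baseline.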
# [2] = ATG_CRE_CIS: Attagene CIS-FACTORIAL HepG2 Assay for human cAMP Responsive Element (CRE) binding protein 3 (AID 2282926); details: HepG2 CRE cis-reporter, Attagene multiplexed mRNA; actives raise or lower the signal
# Outline: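 Cells carrying cis-regulated reporter constructs respond through their own endogenous factors. After 24 h treatment, RNA is reverse-transcribed, amplified, labelled and sized by capillary electrophoresis; up- and down-regulation are both scored against vehicle.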
# [3] = molecular target: CCAAT/enhancer-binding protein beta (Homo sapiens) (UniProt P17676); experiment: ATG_C_EBP_CIS: Attagene CIS-FACTORIAL HepG2 Assay for human CCAAT/Enhancer Binding Protein (C/EBP) beta (AID 2282927); details: HepG2 Attagene cis-factorial transcription factor reporter; actives raise or lower the signal
# Outline: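 HepG2, transient MRTU transfection, 24 h treatment. RT-PCR plus CE fluorescence; DMSO negative control, bidirectional fit.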
# [4] = ATG_CMV_CIS: Attagene CIS-FACTORIAL HepG2 Assay for human CMV (Internal Marker) (AID 2282928); details: HepG2 CMV promoter reporter, transcription factor profiling; actives raise or lower the signal;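 further: endpoint acts as a background internal control marker rather than a target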
# Outline: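 24 h chemical treatment, HepG2 with transient multi-reporter transfection; RNA → oligo(dT) RT → PCR → 6-FAM extension → HpaI digest → CE fluorescence. Bidirectional fit, DMSO negative control.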
# [5] = ATG_DR4_LXR_CIS: Attagene CIS-FACTORIAL HepG2 Assay for human Liver X Receptor (LXR), DR4 submotif (AID 2282929); details: HepG2 Attagene DR4 cis-reporter, mRNA transcription; actives raise or lower the signal
# Outline: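 DR4 cis-reporter in HepG2, 24 h exposure. Detection: RT-PCR, 6-FAM labelling, CE fragment analysis. Endpoint fitted bidirectionally, DMSO = baseline.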
# [6] = molecular target: Aryl hydrocarbon receptor (Homo sapiens) (UniProt P35869); experiment: ATG_Ahr_CIS: Attagene CIS-FACTORIAL HepG2 Assay for human Aryl Hydrocarbon Receptor (Ahr) (AID 2282930); details: HepG2 AhR cis-factorial reporter transcription; actives raise or lower the signal
# Outline: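 Endogenous factor activity is tracked through cis-promoter reporter units transfected into HepG2 cells. Transcript levels at 24 h are read by fluorescent RT-PCR and capillary electrophoresis, with activity in either direction scored relative to DMSO.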
# [7] = ATG_AP_2_CIS: Attagene CIS-FACTORIAL HepG2 Assay for human Activator Protein 2 (AP-2) (AID 2282932); details: HepG2 AP-2 cis-reporter, Attagene transcription factor profiling; actives raise or lower the signal
# Outline: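 Read-out: fluorescent reporter mRNA via RT-PCR and capillary electrophoresis, 24 h post-dose in transiently transfected HepG2. Endogenous factors drive cis-promoter reporters; gain or loss of signal fitted bidirectionally against DMSO.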
# [8] = molecular target: Retinoic acid receptor alpha (Homo sapiens) (UniProt P10276); experiment: ATG_DR5_RAR_CIS: Attagene CIS-FACTORIAL HepG2 Assay for human Retinoic Acid Receptor Alpha (RARE), DR5 submotif (AID 2282934); details: HepG2 Attagene cis-factorial RARE DR5 reporter, mRNA; actives raise or lower the signal
# Outline: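 After 24 h of chemical exposure, transiently transfected HepG2 cells were lysed for total RNA; the DR5-regulated reporter transcript was quantified via RT-PCR and capillary electrophoresis, with activity fitted bidirectionally against DMSO.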
# [9] = molecular target: Transcription factor E2F1 (Homo sapiens) (UniProt Q01094); experiment: ATG_E2F_CIS: Attagene CIS-FACTORIAL HepG2 Assay for human E2F Transcription Factor 1 (AID 2282935); details: HepG2 Attagene cis-reporter, E2F reporter RNA transcripts; actives raise or lower the signal
# Outline: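 Transient MRTU transfection of HepG2; 24 h compound exposure; RNA → oligo(dT) RT → PCR → FAM label → HpaI cut → CE fluorescence. Gain/loss of signal fit against DMSO.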
# [10] = ATG_E_Box_CIS: Attagene CIS-FACTORIAL HepG2 Assay for human Enhancer Box (E-box) (AID 2282936); details: HepG2 E-box cis-reporter transcription, actives raise or lower the signal
# Outline: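 Transiently transfected HepG2, endogenous TF-driven reporters, 24 h dosing. Readout: RT-PCR plus capillary electrophoresis of fluorescent reporter fragments. Gain or loss of signal fitted bidirectionally against DMSO baseline.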
# [11] = ATG_M_61_CIS: Attagene CIS-FACTORIAL HepG2 Assay for M61 Transcription Factor (Internal Marker) (AID 2282937); details: HepG2 Attagene CIS-FACTORIAL M61 internal marker reporter; actives raise or lower the signal
# Outline: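 Background-control endpoint: HepG2 cells with cis-regulated reporter constructs, 24 h exposure, reporter mRNA detected via fluorescent primer extension and capillary electrophoresis; values from bidirectional fitting with DMSO baseline.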
# [12] = ATG_EGR_CIS: Attagene CIS-FACTORIAL HepG2 Assay for human Early Growth Response 1 (EGR1) (AID 2282938); details: HepG2 Attagene CIS-FACTORIAL EGR reporter mRNA; actives raise or lower the signal
# Outline: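 Endpoint derived by bidirectional fitting versus DMSO vehicle. Method: cis-promoter reporter units transfected into HepG2, 24 h dosing, RNA isolation, RT-PCR with 6-FAM primer extension and HpaI digestion, then capillary electrophoresis fluorescence detection.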
# [13] = ATG_M_19_CIS: Attagene CIS-FACTORIAL HepG2 Assay for M19 Transcription Factor (Internal Marker) (AID 2282939); details: HepG2 Attagene CIS-FACTORIAL M19 internal marker reporter; actives raise or lower the signal
# Outline: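 HepG2 cells transiently transfected with cis-regulated multiple reporter transcription units were dosed for 24 h; reporter mRNA was quantified by RT-PCR, 6-FAM primer-extension labelling, HpaI digestion and capillary electrophoresis, with bidirectional fitting against DMSO baseline.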
# [14] = ATG_ERE_CIS: Attagene CIS-FACTORIAL HepG2 Assay for Estrogen Response Element (ERE) (AID 2282940); details: HepG2 ERE cis-reporter, Attagene RNA transcript; actives raise or lower the signal
# Outline: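 HepG2 cells transiently transfected with cis-promoter-driven multiplexed reporter transcription units report endogenous TF activity. After 24 h compound exposure, reporter mRNA is quantified by RT-PCR with capillary electrophoresis fluorescence; bidirectional fitting versus DMSO baseline.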
# [15] = ATG_Ets_CIS: Attagene CIS-FACTORIAL HepG2 Assay for human Erythroblast Transformation Specific (ETS) (AID 2282941); details: HepG2 ETS cis-reporter transcription, actives raise or lower the signal
# Outline: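 Cis-regulated reporter mRNA induction in HepG2 (transient transfection), 24 h exposure, RT-PCR plus capillary electrophoresis detection; DMSO serves as negative control and baseline.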
# [16] = ATG_FoxO_CIS: Attagene CIS-FACTORIAL HepG2 Assay for human Forkhead box O (FoxO) (AID 2282943); details: HepG2 Attagene cis-reporter, FoxO element, mRNA; actives raise or lower the signal
# Outline: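 Transfected HepG2 reporter cells exposed to test chemical for 24 h; reporter RNA measured by reverse transcription, PCR and fluorescent capillary electrophoresis; curves fitted for increases and decreases against DMSO.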
# [17] = ATG_GATA_CIS: Attagene CIS-FACTORIAL HepG2 Assay for human GATA Binding Protein (AID 2282944); details: HepG2 GATA cis-element reporter, Attagene multiplex mRNA; actives raise or lower the signal
# Outline: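 HepG2 cells transiently transfected with multiplexed cis-element reporter units reflecting endogenous transcription factor activity; reporter mRNA measured after 24 h dosing by RT-PCR, 6-FAM labeling, HpaI digestion and capillary electrophoresis. Bidirectional fitting versus DMSO baseline.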
# [18] = ATG_AP_1_CIS: Attagene CIS-FACTORIAL HepG2 Assay for human Activator Protein 1 (AP-1) (AID 2282931); details: HepG2 Attagene cis-factorial AP-1 reporter mRNA; actives raise or lower the signal
# Outline: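 Cis-regulated reporter units transiently expressed in HepG2 report endogenous transcription-factor activity. Signal: reporter mRNA at 24 h, via RT-PCR and fluorescent capillary electrophoresis. Endpoint derived by bidirectional fitting, DMSO as negative control.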
# [19] = ATG_BRE_CIS: Attagene CIS-FACTORIAL HepG2 Assay for human Bone Morphogenetic Protein (BMP) Response Element (BRE) (AID 2282933); details: HepG2 BMP response element reporter, Attagene transcription factor profiling; actives raise or lower the signal
# Outline: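 HepG2 cells transiently transfected with multiplexed cis-element reporter units were dosed with chemical for 24 h. Reporter mRNA was measured by RT-PCR with fluorescent labelling, HpaI digestion and capillary electrophoresis; bidirectional fitting relative to DMSO.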
# [20] = molecular target: Hepatocyte nuclear factor 3-beta (Homo sapiens) (UniProt Q9Y261); experiment: ATG_FoxA2_CIS: Attagene CIS-FACTORIAL HepG2 Assay for human Forkhead box A2 (FOXA2) (AID 2282942); details: HepG2 cis-reporter transcription factor activity, 24 h; actives raise or lower the signal
# Outline: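 Measured: reporter mRNA induction or loss in HepG2 transiently carrying multiple cis-regulated reporter units, 24 h after dosing. Quantified by RT-PCR plus capillary electrophoresis, normalised to DMSO.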
# Sequence of Aryl hydrocarbon receptor (Homo sapiens) (P35869 whole entry, looked up): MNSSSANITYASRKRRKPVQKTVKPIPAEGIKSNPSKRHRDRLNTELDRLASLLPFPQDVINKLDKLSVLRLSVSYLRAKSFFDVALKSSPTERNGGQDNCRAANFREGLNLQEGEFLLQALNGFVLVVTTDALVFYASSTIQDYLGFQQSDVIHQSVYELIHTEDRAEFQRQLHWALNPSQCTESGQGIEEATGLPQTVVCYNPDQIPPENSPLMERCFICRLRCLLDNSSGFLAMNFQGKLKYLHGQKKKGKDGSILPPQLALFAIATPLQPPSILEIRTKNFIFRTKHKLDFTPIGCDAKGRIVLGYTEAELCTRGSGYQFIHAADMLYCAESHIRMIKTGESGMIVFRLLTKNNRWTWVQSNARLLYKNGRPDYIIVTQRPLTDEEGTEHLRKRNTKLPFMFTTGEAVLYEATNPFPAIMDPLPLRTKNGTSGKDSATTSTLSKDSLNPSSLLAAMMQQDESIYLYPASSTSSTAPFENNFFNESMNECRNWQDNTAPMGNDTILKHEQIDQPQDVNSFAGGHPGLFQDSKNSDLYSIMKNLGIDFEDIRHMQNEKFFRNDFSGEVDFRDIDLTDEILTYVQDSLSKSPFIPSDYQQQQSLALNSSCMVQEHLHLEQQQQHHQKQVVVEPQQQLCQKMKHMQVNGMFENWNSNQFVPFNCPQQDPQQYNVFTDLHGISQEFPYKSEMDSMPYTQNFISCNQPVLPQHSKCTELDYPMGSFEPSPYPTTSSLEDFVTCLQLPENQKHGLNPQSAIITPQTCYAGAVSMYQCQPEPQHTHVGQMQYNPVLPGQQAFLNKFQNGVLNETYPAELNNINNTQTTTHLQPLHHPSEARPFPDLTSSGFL
# Sequence of Hepatocyte nuclear factor 3-beta (Homo sapiens) (Q9Y261 whole entry, looked up): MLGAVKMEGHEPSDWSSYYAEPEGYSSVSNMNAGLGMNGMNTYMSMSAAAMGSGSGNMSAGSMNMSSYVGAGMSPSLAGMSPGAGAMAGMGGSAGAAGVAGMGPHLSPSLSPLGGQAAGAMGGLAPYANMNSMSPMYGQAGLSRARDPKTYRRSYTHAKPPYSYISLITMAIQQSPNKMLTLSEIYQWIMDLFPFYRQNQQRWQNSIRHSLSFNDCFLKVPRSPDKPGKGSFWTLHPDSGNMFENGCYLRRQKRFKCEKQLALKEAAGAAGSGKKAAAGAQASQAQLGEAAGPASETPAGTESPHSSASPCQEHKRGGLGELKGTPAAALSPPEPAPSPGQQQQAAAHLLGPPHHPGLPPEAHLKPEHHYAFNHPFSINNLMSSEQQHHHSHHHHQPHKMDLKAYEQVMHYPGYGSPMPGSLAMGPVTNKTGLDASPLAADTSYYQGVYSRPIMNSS
# Sequence of Retinoic acid receptor alpha (Homo sapiens) (P10276 whole entry, looked up): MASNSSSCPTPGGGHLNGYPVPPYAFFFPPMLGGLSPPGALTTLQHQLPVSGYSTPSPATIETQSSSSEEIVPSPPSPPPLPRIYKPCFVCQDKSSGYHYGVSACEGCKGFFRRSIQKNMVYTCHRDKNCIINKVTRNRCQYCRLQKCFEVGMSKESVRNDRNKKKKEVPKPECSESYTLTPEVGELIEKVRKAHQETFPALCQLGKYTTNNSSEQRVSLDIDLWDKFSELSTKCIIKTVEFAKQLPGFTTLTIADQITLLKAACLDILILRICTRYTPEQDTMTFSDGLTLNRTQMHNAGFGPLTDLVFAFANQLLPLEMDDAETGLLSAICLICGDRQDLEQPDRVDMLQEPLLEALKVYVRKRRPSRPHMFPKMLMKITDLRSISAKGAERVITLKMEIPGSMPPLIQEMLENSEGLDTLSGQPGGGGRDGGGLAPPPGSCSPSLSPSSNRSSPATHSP
# Sequence of Transcription factor E2F1 (Homo sapiens) (Q01094 whole entry, looked up): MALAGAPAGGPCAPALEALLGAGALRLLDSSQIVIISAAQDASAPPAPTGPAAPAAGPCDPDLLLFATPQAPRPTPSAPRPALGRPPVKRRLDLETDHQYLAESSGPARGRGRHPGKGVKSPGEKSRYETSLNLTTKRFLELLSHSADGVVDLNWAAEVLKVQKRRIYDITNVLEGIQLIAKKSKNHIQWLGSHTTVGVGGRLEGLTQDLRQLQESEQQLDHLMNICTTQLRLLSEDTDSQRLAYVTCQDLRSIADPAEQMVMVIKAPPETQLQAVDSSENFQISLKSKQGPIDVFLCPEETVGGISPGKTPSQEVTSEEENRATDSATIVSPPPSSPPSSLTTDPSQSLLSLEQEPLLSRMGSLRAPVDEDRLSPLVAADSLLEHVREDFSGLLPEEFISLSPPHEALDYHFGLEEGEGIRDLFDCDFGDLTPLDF
# Sequence of CCAAT/enhancer-binding protein beta (Homo sapiens) (P17676 whole entry, looked up): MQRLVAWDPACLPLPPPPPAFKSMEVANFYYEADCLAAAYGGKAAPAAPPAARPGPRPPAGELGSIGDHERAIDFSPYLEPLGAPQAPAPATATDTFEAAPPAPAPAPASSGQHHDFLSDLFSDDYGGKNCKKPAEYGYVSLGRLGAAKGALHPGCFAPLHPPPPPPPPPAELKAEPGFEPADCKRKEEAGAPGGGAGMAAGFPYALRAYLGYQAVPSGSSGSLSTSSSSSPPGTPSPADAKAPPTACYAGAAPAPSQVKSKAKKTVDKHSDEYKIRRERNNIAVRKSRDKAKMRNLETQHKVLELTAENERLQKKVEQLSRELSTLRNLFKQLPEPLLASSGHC
smiles,measurement,setting,value
CC(C)(C)c1cc(CCC(=O)OCC(COC(=O)CCc2cc(C(C)(C)C)c(O)c(C(C)(C)C)c2)(COC(=O)CCc2cc(C(C)(C)C)c(O)c(C(C)(C)C)c2)COC(=O)CCc2cc(C(C)(C)C)c(O)c(C(C)(C)C)c2)cc(C(C)(C)C)c1O,AC50,[1],173 nM (active)
same,outcome,[2],inactive
same,outcome,[3],inactive
same,outcome,[4],inactive
same,outcome,[5],inactive
same,outcome,[6],inactive
same,outcome,[7],inactive
same,outcome,[8],inactive
same,outcome,[9],inactive
same,outcome,[10],inactive
same,outcome,[11],inactive
same,outcome,[12],inactive
same,outcome,[13],inactive
same,AC50,[14],7.29 µM (active)
same,outcome,[15],inactive
same,outcome,[16],inactive
same,outcome,[17],inactive
Cc1ccc(O)cn1,outcome,[1],inactive
same,outcome,[2],inactive
same,outcome,[4],inactive
same,outcome,[5],inactive
same,outcome,[6],inactive
same,outcome,[18],inactive
same,outcome,[7],inactive
same,outcome,[8],inactive
same,outcome,[9],inactive
same,outcome,[10],inactive
same,outcome,[11],inactive
same,outcome,[12],inactive
same,outcome,[13],inactive
same,outcome,[14],inactive
same,outcome,[15],inactive
same,outcome,[16],inactive
same,outcome,[17],inactive
Cc1cc(=O)[nH]c(C(C)C)n1,outcome,[1],inactive
same,outcome,[2],inactive
same,outcome,[3],inactive
same,outcome,[4],inactive
same,outcome,[5],inactive
same,outcome,[6],inactive
same,outcome,[7],inactive
same,outcome,[19],inactive
same,outcome,[9],inactive
same,outcome,[10],inactive
same,outcome,[11],inactive
same,outcome,[12],inactive
same,outcome,[13],inactive
same,outcome,[14],inactive
same,outcome,[15],inactive
same,outcome,[20],inactive
same,outcome,[16],inactive
same,outcome,[17],inactive
F[Si-2](F)(F)(F)(F)F,outcome,[1],inactive
same,outcome,[2],inactive
same,outcome,[4],inactive
same,outcome,[5],inactive
same,outcome,[6],inactive
same,outcome,[18],inactive
same,outcome,[7],inactive
same,outcome,[8],inactive
same,outcome,[9],inactive
same,outcome,[10],inactive
same,outcome,[11],inactive
same,outcome,[12],inactive
same,outcome,[13],inactive
same,outcome,[14],inactive
same,outcome,[15],inactive
same,outcome,[20],inactive
same,outcome,[16],inactive
same,outcome,[17],inactive
O=C(O)CCC(F)(F)C(F)(F)C(F)(F)F,outcome,[1],inactive
same,outcome,[2],inactive
same,outcome,[4],inactive
same,outcome,[5],inactive
same,outcome,[6],inactive
same,outcome,[7],inactive
same,outcome,[19],inactive
same,outcome,[9],inactive
same,outcome,[10],inactive
same,outcome,[11],inactive
same,outcome,[12],inactive
same,outcome,[13],inactive
same,outcome,[14],inactive
same,outcome,[15],inactive
same,outcome,[16],inactive
same,outcome,[17],inactive
C=C(C)CCCC,outcome,[1],inactive
same,outcome,[2],inactive
same,outcome,[4],inactive
same,outcome,[5],inactive
same,outcome,[6],inactive
same,outcome,[18],inactive
same,outcome,[7],inactive
same,outcome,[8],inactive
same,outcome,[9],inactive
same,outcome,[10],inactive
same,outcome,[11],inactive
same,outcome,[12],inactive
same,outcome,[13],inactive
same,outcome,[14],inactive
same,outcome,[15],inactive
same,outcome,[20],inactive
same,outcome,[16],inactive
same,outcome,[17],inactive
CCCCCCCCCc1ccc(OCCO)cc1,AC50,[1],278 nM (active)
same,AC50,[2],22.8 µM (active)
same,AC50,[4],13.3 µM (active)
same,AC50,[5],19.3 µM (active)
same,outcome,[6],inactive
same,AC50,[18],2.26 µM (active)
same,AC50,[7],23.2 µM (active)
same,AC50,[19],7.68 µM (active)
same,outcome,[8],inactive
same,outcome,[9],inactive
same,AC50,[10],23.1 µM (active)
same,outcome,[11],inactive
same,outcome,[12],inactive
same,AC50,[13],25.2 µM (active)
same,outcome,[14],inactive
same,AC50,[15],22.9 µM (active)
same,AC50,[20],21.9 µM (active)
same,AC50,[16],13.3 µM (active)
same,outcome,[17],inactive
O=c1[nH]cccc1O,outcome,[1],inactive
same,outcome,[2],inactive
same,outcome,[4],inactive
same,outcome,[5],inactive
same,outcome,[6],inactive
same,outcome,[18],inactive
same,outcome,[7],inactive
same,outcome,[19],inactive
same,outcome,[8],inactive
same,outcome,[9],inactive
same,outcome,[10],inactive
same,outcome,[11],inactive
same,outcome,[12],inactive
same,outcome,[13],inactive
same,outcome,[14],inactive
same,outcome,[15],inactive
same,outcome,[16],inactive
same,outcome,[17],inactive
